# From paper PMC7862700, “An all-to-all approach to the identification of sequence-specific readers for epigenetic DNA modifications on cytosine”
# How the values were obtained:
# Test in all cases: DAPPL (digital affinity profiling via proximity ligation, sequencing); 10 mM Tris-HCl pH 7.5, 50 mM NaCl, 1 mM DTT, 4% glycerol, room temperature, 30 min; GST-TFs on glutathione beads, 16-mer random dsDNA library, 0.1% formaldehyde crosslink after washing; high values mean tight binding
# Details in all cases: protein: recombinant; tags: N-terminal GST; dsDNA, one strand shown
# FLI1 = molecular target: T1, FLI1 (Homo sapiens, UniProt Q01543 1-452)
# T1 sequence: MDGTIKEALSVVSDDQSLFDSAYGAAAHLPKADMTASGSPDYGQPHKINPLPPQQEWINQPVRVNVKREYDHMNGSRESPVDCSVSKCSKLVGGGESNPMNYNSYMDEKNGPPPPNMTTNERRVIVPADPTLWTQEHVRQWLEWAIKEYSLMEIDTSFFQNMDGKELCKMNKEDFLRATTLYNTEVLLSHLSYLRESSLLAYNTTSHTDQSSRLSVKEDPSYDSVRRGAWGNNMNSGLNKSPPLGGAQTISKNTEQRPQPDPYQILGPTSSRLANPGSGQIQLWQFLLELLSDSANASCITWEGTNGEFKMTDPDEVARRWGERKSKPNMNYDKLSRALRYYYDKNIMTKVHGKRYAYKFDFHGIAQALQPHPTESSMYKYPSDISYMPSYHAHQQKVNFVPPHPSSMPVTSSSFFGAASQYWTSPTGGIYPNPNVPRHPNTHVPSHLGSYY
# In short: (§1)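 Pools were built from human transcription factors expressed in yeast as GST fusions, captured on glutathione beads and DNA-barcoded, along with a tag-only sample. Incubation with 200 nmole of a 16-mer random double-stranded DNA library lasted 30 min at room temperature in Tris/NaCl/DTT/glycerol buffer, and was followed by washing, 0.1% formaldehyde crosslinking, proximity ligation, PCR amplification and Illumina NextSeq500 sequencing. Binding signal is the quotient of each hexamer's read frequency for a factor and its frequency for the tag-only sample.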
# ELK1 = molecular target: T2, ELK1 (Homo sapiens, UniProt P19419 1-428)
# T2 sequence: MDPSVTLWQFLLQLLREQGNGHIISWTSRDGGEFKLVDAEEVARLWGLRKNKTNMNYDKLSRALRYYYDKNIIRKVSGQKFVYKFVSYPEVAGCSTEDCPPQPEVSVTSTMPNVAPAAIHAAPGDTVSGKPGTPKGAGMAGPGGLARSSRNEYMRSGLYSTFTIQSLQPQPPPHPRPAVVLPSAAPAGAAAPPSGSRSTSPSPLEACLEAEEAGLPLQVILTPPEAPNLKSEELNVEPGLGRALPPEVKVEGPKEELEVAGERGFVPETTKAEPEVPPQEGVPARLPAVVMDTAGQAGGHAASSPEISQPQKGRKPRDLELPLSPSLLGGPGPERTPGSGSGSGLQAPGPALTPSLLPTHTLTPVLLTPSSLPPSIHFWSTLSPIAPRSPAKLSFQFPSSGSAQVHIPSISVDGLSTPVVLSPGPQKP
# In short: as §1
# GABPA = molecular target: T3, GABPA (Homo sapiens, UniProt Q06546 1-454)
# T3 sequence: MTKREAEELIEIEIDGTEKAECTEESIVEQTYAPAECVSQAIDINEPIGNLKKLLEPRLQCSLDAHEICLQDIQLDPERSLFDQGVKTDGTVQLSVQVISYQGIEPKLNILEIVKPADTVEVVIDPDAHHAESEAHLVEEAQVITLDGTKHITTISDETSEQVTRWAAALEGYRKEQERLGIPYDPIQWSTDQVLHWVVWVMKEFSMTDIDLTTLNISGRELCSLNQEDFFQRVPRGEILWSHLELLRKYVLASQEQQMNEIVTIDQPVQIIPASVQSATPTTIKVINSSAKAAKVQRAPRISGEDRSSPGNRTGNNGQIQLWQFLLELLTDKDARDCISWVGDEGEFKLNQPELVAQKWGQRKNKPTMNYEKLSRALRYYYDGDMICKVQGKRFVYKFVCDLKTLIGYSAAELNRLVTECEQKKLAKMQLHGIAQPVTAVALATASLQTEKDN
# In short: as §1
# ERG = molecular target: T4, ERG (Homo sapiens, UniProt P11308 1-479)
# T4 sequence: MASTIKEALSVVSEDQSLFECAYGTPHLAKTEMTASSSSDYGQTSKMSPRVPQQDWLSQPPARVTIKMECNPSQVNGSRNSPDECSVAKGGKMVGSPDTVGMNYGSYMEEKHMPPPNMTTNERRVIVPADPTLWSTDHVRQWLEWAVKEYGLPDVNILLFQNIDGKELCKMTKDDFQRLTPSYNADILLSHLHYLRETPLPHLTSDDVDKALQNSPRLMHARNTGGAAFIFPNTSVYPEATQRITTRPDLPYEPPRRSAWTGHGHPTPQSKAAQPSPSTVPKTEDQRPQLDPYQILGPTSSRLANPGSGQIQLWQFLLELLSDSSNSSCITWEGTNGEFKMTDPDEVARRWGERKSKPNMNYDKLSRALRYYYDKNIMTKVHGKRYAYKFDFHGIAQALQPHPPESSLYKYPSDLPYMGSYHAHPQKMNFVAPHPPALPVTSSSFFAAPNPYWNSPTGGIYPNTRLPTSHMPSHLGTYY
# In short: as §1
# ELF1 = ELF1 (Homo sapiens, UniProt P32519 1-619)
# In short: as §1
# EHF = molecular target: T5, EHF (Homo sapiens, UniProt Q9NZC4 1-300)
# T5 sequence: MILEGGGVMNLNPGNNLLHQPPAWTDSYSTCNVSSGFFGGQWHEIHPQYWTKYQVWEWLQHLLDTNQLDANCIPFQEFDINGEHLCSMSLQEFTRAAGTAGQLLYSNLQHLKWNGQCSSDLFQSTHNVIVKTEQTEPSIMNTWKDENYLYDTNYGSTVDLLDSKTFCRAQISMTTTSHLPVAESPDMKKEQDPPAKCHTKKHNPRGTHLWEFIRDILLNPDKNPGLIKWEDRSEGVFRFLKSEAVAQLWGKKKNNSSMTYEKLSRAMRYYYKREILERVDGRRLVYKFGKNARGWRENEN
# In short: as §1
# SPI1 = SPI1 (Homo sapiens, UniProt P17947 1-270)
# In short: as §1
# SPIB = SPIB (Homo sapiens, UniProt Q01892 1-262)
# In short: as §1
# ELK3 = molecular target: T6, ELK3 (Homo sapiens, UniProt P41970 1-407)
# T6 sequence: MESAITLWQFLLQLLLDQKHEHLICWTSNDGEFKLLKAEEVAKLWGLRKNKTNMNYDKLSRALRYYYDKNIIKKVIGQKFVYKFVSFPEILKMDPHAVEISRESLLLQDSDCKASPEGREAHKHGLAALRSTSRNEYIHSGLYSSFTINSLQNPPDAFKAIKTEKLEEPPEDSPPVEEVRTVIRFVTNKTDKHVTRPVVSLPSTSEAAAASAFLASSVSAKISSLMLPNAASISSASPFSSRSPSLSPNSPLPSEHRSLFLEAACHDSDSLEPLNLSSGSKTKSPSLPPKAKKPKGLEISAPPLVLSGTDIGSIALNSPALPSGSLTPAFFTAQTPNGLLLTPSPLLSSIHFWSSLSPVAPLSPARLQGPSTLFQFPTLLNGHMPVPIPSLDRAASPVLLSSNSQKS
# In short: as §1
# FEV = molecular target: T7, FEV (Homo sapiens, UniProt Q99581 1-238)
# T7 sequence: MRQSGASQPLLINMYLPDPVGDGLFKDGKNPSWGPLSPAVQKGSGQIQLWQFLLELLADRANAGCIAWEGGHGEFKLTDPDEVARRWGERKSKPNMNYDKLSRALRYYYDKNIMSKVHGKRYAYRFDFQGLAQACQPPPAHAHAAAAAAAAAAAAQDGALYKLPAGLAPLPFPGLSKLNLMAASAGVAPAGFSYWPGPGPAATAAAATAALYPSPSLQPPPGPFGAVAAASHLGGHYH
# In short: as §1
# ETV5 = ETV5 (Homo sapiens, UniProt P41161 1-510)
# In short: as §1
# SPIC = molecular target: T8, SPIC (Homo sapiens, UniProt Q8N5J4 1-248)
# T8 sequence: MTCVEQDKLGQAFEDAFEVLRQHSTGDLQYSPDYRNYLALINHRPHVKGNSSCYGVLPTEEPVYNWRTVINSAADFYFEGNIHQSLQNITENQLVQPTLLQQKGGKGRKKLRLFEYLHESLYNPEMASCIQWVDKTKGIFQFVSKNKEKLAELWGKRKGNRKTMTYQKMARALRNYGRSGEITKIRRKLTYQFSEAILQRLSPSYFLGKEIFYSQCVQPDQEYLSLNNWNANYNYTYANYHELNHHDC
# In short: as §1
# ELF4 = ELF4 (Homo sapiens, UniProt Q99607 1-663)
# In short: as §1
# ELK4 = molecular target: T9, ELK4 (Homo sapiens, UniProt P28324-2 1-405)
# T9 sequence: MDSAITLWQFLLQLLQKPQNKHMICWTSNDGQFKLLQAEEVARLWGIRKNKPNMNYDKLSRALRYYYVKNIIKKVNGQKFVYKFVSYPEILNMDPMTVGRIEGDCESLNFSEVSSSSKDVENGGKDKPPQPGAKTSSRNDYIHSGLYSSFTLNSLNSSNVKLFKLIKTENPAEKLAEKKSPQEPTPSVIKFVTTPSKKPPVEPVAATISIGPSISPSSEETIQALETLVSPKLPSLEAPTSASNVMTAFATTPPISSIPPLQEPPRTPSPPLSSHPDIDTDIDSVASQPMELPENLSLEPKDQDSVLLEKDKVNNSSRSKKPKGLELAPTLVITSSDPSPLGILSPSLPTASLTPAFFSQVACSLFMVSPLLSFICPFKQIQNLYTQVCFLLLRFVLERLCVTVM
# In short: as §1
# ETV2 = molecular target: T10, ETV2 (Homo sapiens, UniProt O00321 1-342)
# T10 sequence: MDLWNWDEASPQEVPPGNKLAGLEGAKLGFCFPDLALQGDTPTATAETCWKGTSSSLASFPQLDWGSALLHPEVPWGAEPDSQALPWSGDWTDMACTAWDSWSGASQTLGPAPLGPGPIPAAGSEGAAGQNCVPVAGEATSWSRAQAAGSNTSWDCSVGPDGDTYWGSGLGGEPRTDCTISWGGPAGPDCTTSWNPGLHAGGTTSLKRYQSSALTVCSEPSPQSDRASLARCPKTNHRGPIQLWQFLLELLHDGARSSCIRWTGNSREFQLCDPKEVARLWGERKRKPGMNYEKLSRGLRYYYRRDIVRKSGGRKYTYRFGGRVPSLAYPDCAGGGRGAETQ
# In short: as §1
# ELF3 = molecular target: T11, ELF3 (Homo sapiens, UniProt P78545 1-371)
# T11 sequence: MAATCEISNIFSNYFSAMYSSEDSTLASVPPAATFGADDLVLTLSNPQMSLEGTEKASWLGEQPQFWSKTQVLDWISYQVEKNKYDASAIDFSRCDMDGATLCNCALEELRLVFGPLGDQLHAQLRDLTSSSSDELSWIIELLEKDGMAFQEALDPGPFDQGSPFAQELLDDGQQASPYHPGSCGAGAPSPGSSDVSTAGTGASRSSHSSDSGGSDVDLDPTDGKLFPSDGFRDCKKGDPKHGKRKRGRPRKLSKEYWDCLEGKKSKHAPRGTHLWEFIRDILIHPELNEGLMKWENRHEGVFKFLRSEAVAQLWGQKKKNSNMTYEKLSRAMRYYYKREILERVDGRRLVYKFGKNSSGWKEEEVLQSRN
# In short: as §1
# ETV1 = ETV1 (Homo sapiens, UniProt P50549 1-477)
# In short: as §1
# ELF1, sequence (P32519 whole entry): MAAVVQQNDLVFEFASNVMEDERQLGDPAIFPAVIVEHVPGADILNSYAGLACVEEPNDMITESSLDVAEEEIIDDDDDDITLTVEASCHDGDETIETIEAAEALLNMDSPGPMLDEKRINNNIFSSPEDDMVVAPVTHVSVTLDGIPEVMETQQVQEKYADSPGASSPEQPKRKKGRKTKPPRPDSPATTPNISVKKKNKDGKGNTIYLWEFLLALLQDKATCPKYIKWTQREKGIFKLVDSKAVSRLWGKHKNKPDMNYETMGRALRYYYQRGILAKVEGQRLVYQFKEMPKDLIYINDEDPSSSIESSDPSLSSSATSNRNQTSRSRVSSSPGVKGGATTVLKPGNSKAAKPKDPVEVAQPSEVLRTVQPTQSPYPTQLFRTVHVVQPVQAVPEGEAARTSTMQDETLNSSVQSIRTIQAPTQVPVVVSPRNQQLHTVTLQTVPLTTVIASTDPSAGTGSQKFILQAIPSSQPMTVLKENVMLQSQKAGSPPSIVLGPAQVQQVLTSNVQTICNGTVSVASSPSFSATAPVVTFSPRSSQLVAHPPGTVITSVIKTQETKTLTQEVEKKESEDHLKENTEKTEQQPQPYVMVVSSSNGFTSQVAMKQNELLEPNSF
# ETV1, sequence (P50549 whole entry): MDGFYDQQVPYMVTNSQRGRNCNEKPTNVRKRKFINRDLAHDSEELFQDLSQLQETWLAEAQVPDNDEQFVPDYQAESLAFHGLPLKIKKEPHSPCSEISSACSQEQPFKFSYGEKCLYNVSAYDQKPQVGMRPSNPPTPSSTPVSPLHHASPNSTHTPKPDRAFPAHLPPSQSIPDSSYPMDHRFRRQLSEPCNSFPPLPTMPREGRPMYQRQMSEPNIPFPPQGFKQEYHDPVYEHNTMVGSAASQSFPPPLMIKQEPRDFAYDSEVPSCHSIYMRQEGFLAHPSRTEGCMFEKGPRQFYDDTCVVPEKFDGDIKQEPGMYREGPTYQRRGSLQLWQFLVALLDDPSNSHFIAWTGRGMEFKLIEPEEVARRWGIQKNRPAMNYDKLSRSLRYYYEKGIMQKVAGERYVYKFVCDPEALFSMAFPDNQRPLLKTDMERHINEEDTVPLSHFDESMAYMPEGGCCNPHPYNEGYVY
# SPIB, sequence (Q01892 whole entry): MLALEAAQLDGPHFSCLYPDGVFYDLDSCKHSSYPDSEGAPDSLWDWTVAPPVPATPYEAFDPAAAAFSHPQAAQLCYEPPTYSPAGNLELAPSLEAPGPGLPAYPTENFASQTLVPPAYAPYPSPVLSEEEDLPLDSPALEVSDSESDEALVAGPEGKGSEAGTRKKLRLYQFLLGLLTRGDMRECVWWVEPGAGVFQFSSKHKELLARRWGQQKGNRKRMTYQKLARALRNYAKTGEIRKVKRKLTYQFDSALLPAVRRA
# ELF4, sequence (Q99607 whole entry): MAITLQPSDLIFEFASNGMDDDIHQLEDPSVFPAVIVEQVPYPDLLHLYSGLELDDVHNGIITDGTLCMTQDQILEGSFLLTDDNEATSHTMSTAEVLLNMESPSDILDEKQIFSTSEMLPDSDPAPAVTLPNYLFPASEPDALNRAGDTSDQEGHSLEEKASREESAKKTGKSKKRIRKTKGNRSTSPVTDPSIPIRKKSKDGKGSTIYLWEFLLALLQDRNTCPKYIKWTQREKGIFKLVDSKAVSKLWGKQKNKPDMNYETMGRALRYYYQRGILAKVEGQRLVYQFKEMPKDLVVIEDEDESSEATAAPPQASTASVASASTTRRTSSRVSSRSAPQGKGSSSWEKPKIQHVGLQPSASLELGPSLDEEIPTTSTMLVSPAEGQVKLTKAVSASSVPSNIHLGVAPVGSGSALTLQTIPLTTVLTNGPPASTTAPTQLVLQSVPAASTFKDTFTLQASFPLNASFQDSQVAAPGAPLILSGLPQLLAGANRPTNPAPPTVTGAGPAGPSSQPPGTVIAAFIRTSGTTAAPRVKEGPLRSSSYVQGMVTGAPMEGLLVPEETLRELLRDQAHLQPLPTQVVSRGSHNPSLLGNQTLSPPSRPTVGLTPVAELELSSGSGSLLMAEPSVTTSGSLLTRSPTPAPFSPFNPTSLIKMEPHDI
# ETV5, sequence (P41161 whole entry): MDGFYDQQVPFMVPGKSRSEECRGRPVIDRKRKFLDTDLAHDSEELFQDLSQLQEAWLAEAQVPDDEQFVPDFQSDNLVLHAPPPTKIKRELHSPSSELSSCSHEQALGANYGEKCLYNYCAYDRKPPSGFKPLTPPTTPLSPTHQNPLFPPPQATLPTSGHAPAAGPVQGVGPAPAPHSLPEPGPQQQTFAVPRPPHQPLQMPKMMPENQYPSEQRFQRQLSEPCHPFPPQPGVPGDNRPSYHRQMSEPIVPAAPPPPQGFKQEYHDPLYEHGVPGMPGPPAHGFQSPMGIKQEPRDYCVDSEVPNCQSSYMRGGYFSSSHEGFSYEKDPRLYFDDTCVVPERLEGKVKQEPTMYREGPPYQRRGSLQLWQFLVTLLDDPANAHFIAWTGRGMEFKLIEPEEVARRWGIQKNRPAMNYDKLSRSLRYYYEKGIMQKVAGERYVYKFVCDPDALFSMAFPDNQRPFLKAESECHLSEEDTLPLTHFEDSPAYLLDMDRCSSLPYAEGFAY
Sequence,binding signal (FLI1),binding signal (ELK1),binding signal (GABPA),binding signal (ERG),binding signal (ELF1),binding signal (EHF),binding signal (SPI1),binding signal (SPIB),binding signal (ELK3),binding signal (FEV),binding signal (ETV5),binding signal (SPIC),binding signal (ELF4),binding signal (ELK4),binding signal (ETV2),binding signal (ELF3),binding signal (ETV1)
GCGACC,"1.09 fold enrichment (6-mer frequency, TF over GST control)","1.11 fold enrichment (6-mer frequency, TF over GST control)","1.09 fold enrichment (6-mer frequency, TF over GST control)","1.17 fold enrichment (6-mer frequency, TF over GST control)","1.15 fold enrichment (6-mer frequency, TF over GST control)","1.2 fold enrichment (6-mer frequency, TF over GST control)","1.07 fold enrichment (6-mer frequency, TF over GST control)","1.08 fold enrichment (6-mer frequency, TF over GST control)","1.02 fold enrichment (6-mer frequency, TF over GST control)","1.19 fold enrichment (6-mer frequency, TF over GST control)","1.09 fold enrichment (6-mer frequency, TF over GST control)","1.2 fold enrichment (6-mer frequency, TF over GST control)","1.25 fold enrichment (6-mer frequency, TF over GST control)","1.03 fold enrichment (6-mer frequency, TF over GST control)","1.26 fold enrichment (6-mer frequency, TF over GST control)","1.08 fold enrichment (6-mer frequency, TF over GST control)","1.06 fold enrichment (6-mer frequency, TF over GST control)"
CGTATC,"1.2 fold enrichment (6-mer frequency, TF over GST control)","1.3 fold enrichment (6-mer frequency, TF over GST control)","1.29 fold enrichment (6-mer frequency, TF over GST control)","1.28 fold enrichment (6-mer frequency, TF over GST control)","1.23 fold enrichment (6-mer frequency, TF over GST control)","1.25 fold enrichment (6-mer frequency, TF over GST control)","1.11 fold enrichment (6-mer frequency, TF over GST control)","1.2 fold enrichment (6-mer frequency, TF over GST control)","1.21 fold enrichment (6-mer frequency, TF over GST control)","1.28 fold enrichment (6-mer frequency, TF over GST control)","1.13 fold enrichment (6-mer frequency, TF over GST control)","1.19 fold enrichment (6-mer frequency, TF over GST control)","1.2 fold enrichment (6-mer frequency, TF over GST control)","1.16 fold enrichment (6-mer frequency, TF over GST control)","1.15 fold enrichment (6-mer frequency, TF over GST control)","1.13 fold enrichment (6-mer frequency, TF over GST control)","1.18 fold enrichment (6-mer frequency, TF over GST control)"
